Measurements from PubChem BioAssay (EPA / NIEHS).
The source made the active and inactive calls. How the source made its calls: active means hit-call score of the fitted dose curve at least 0.9, where 1 is the maximum; inactive means score below 0.9.

Read-out: Nuclear factor erythroid 2-related factor 2 (Homo sapiens) (UniProt Q16236)
Test: LTEA_HepaRG_NFE2L2: Life Technologies and Expression Analysis (LTEA) Assay for Nuclear factor erythroid 2-related factor 2 (NFE2L2) Transcription Factor using HepaRG (AID 2283527);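 on outcome: TaqMan qRT-PCR transcript level normalised to ACTB GAPDH and POLR2A housekeeping genes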
Details: mRNA level, 48 h; actives raise or lower the signal
How it was run: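 Differentiated human HepaRG cells, serum-free induction medium, exposed 48 h in duplicate to eight half-log concentrations up to 100 uM in 0.5% DMSO. NFE2L2 mRNA by Fluidigm TaqMan qRT-PCR, normalised to ACTB, GAPDH, POLR2A; bidirectional change versus DMSO.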

Sequence of Nuclear factor erythroid 2-related factor 2 (Homo sapiens) (Q16236 whole entry, looked up): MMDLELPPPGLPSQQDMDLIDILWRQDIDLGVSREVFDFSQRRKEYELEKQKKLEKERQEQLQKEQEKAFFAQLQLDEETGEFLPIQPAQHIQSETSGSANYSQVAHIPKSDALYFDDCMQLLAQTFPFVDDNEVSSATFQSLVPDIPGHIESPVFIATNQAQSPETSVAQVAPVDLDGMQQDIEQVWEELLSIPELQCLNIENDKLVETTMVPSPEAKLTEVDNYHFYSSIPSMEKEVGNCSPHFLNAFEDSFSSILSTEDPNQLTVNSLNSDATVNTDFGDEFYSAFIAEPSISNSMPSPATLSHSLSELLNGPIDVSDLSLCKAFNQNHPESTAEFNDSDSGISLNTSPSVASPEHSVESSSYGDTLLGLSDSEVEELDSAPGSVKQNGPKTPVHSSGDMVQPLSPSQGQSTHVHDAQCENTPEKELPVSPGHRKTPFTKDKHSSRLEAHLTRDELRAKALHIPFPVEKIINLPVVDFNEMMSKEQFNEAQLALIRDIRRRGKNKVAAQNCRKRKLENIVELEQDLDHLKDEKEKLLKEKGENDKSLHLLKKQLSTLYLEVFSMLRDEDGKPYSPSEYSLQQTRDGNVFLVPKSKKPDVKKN

Row | SMILES | outcome | AC50
1 | COc1cc(OC)nc(Sc2cccc(Cl)c2C(=O)O)n1 | inactive | –
2 | CCC(=O)Nc1ccc(Cl)c(Cl)c1 | – | 32.2 µM (active)
3 | CCCCOC(=O)[C@@H](C)Oc1ccc(Oc2ccc(C#N)cc2F)cc1 | inactive | –
4 | CC(C)[C@H](C(=O)O[C@H](C#N)c1cccc(Oc2ccccc2)c1)c1ccc(Cl)cc1 | inactive | –
5 | C#CCC1=C(C)C(OC(=O)C2C(C=C(C)C)C2(C)C)CC1=O (stereo unspecified) | inactive | –
6 | CCOP(=S)(OCC)Oc1ccc([N+](=O)[O-])cc1 | inactive | –
7 | CSC1=N[C@@](C)(c2ccccc2)C(=O)N1Nc1ccccc1 | – | 68.6 µM (active)
8 | CN(C)C(=O)Nc1cccc(C(F)(F)F)c1 | – | 50 µM (active)
9 | CC(COc1ccc(Oc2ccccc2)cc1)Oc1ccccn1 (stereo unspecified) | inactive | –
10 | CCc1cccc(C)c1N(C(=O)CCl)C(C)COC (stereo unspecified) | inactive | –
11 | CCC(=NOC/C=C/Cl)C1=C(O)CC(C2CCOCC2)CC1=O (stereo unspecified) | inactive | –
12 | CCOP(=S)(OCC)SCCSCC | inactive | –
13 | CCC(CC)Nc1c([N+](=O)[O-])cc(C)c(C)c1[N+](=O)[O-] | inactive | –
14 | CN(C)NC(=O)CCC(=O)O | inactive | –
15 | CCOP(=S)(OCC)Oc1cc(C)nc(C(C)C)n1 | inactive | –
16 | CC(Oc1cccc(Cl)c1)C(=O)O (stereo unspecified) | inactive | –
